# Source: the supplement of paper PMC10037445
# Whole data set: some 2,900 compounds, median “NF-kB SEAP reporter activity, fold change vs agonist alone” near 0.99, cut for the highest 2% near 2.6. Many of the other results were omitted from the sample, so the highest values are more common in it than they were.
# How the values were obtained:
# [1] = test system: RAW-Dual; assay: NF-kB SEAP reporter activity, fold change vs agonist alone; cytotoxicity flag (confluency mask): not cytotoxic; higher = enhanced NF-kB activity
# How it was run: (§1)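 Supernatant from RAW-Dual macrophages was read after 20 hours for IRF by QuantiLuc luminescence and for NF-κB by QuantiBlue absorbance at 620 nm. The cells (50,000 cells/well in DMEM, 384-well plates, 37 °C, 5% CO2) had received 50 nL of library stock by pin tool and, 1 h later, a PRR agonist. Reporter activity is expressed relative to agonist-alone wells as fold change, and wells were flagged cytotoxic if IncuCyte confluency was under 70% of agonist controls in both mask sets.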
# [2] = test system: RAW-Dual; assay: NF-kB SEAP reporter activity, fold change vs agonist alone; higher = enhanced NF-kB activity
# How it was run: as §1
# [3] = test system: RAW-Dual; assay: NF-kB SEAP reporter activity, fold change vs agonist alone; cytotoxicity flag (confluency mask): cytotoxic (confluency <70% of control); higher = enhanced NF-kB activity
# How it was run: as §1
# [4] = agonist: ODN 1826 (TLR9) 0.5 ug/mL
# [5] = agonist: Pam2CSK4 (TLR2/6) 0.1 ug/mL
# [6] = agonist: Pam3CSK4 (TLR2/1) 0.1 ug/mL
# [7] = library stock concentration (final ~1000-fold dilution): 10 mM, cytotoxicity flag (confluency mask): not cytotoxic, agonist: Imiquimod (TLR7) […]
# [8] = library stock concentration (final ~1000-fold dilution): 10 mM, cytotoxicity flag (confluency mask): not cytotoxic, agonist: MPLA (TLR4) […]
# [9] = library stock concentration (final ~1000-fold dilution): 10 mM, cytotoxicity flag (confluency mask): cytotoxic (confluency <70% of control), agonist: MPLA (TLR4) […]
compound,measurement,setting,value
Cl.Cl.NC1CCC(NC2CC2c2ccccc2)CC1 (stereo not drawn) (library stock concentration (final ~1000-fold dilution): 10 mM),NF-kB SEAP reporter activity,[1]; agonist: LPS (TLR4) 0.1 ug/mL,1.25
same,NF-kB SEAP reporter activity,[1]; [4],0.222
same,NF-kB SEAP reporter activity,[1]; [5],0.869
same,NF-kB SEAP reporter activity,[1]; [6],0.615
Cl.Cl.NC1CCC(NC2CC2c2ccccc2)CC1 (stereo not drawn),NF-kB SEAP reporter activity,[2]; [7],1.03
same,NF-kB SEAP reporter activity,[2]; [8],1.37
CC12CCC(=O)C=C1C=CC1C2CCC2(C)C1CCC21CCC(=O)O1 (stereo not drawn) (library stock concentration (final ~1000-fold dilution): 10 mM),NF-kB SEAP reporter activity,[1]; agonist: LPS (TLR4) 0.1 ug/mL,0.949
same,NF-kB SEAP reporter activity,[1]; [4],1.05
same,NF-kB SEAP reporter activity,[1]; [5],0.849
same,NF-kB SEAP reporter activity,[1]; [6],0.874
CC12CCC(=O)C=C1C=CC1C2CCC2(C)C1CCC21CCC(=O)O1 (stereo not drawn),NF-kB SEAP reporter activity,[2]; [8],1.05
Cl.O=C1Cc2cc(CCN3CCN(c4nsc5ccccc45)CC3)c(Cl)cc2N1,NF-kB SEAP reporter activity,[2]; [7],0.412
same,NF-kB SEAP reporter activity,[2]; [8],0.73
Cl.O=C1Cc2cc(CCN3CCN(c4nsc5ccccc45)CC3)c(Cl)cc2N1 (library stock concentration (final ~1000-fold dilution): 10 mM),NF-kB SEAP reporter activity,[1]; agonist: LPS (TLR4) 0.1 ug/mL,0.912
same,NF-kB SEAP reporter activity,[1]; [4],0.338
same,NF-kB SEAP reporter activity,[1]; [5],0.746
same,NF-kB SEAP reporter activity,[1]; [6],0.865
O=C1Nc2ccc(CN3C(=O)CSC3=O)cc2/C1=C/c1cc(CN2CCOCC2)c[nH]1 (library stock concentration (final ~1000-fold dilution): 10 mM),NF-kB SEAP reporter activity,[1]; agonist: LPS (TLR4) 0.1 ug/mL,1.89
same,NF-kB SEAP reporter activity,[1]; [4],1.3
same,NF-kB SEAP reporter activity,[1]; [5],0.605
same,NF-kB SEAP reporter activity,[1]; [6],1.13
O=C1Nc2ccc(CN3C(=O)CSC3=O)cc2/C1=C/c1cc(CN2CCOCC2)c[nH]1,NF-kB SEAP reporter activity,[2]; [7],1.07
same,NF-kB SEAP reporter activity,[2]; [8],1.43
CCC(=O)OC(OP(=O)(CCCCc1ccccc1)CC(=O)N1CC(C2CCCCC2)CC1C(=O)O)C(C)C (stereo not drawn),NF-kB SEAP reporter activity,"[2]; library stock concentration (final ~1000-fold dilution): 10 mM water, cytotoxicity flag (confluency mask): not cytotoxic, agonist: Imiquimod (TLR7) […]",0.795
same,NF-kB SEAP reporter activity,"[2]; library stock concentration (final ~1000-fold dilution): 10 mM water, cytotoxicity flag (confluency mask): not cytotoxic, agonist: MPLA (TLR4) […]",0.935
CCC(=O)OC(OP(=O)(CCCCc1ccccc1)CC(=O)N1CC(C2CCCCC2)CC1C(=O)O)C(C)C (stereo not drawn) (library stock concentration (final ~1000-fold dilution): 10 mM water),NF-kB SEAP reporter activity,[1]; agonist: LPS (TLR4) 0.1 ug/mL,0.941
same,NF-kB SEAP reporter activity,[1]; [4],1.05
same,NF-kB SEAP reporter activity,[1]; [5],1.01
same,NF-kB SEAP reporter activity,[1]; [6],0.946
CN(C)c1ccc(O)c2c1CC1CC3C(N(C)C)C(=O)C(C(N)=O)=C(O)C3(O)C(=O)C1=C2O (stereo not drawn),NF-kB SEAP reporter activity,"[2]; library stock concentration (final ~1000-fold dilution): 5 mM, cytotoxicity flag (confluency mask): not cytotoxic, agonist: Imiquimod (TLR7) […]",1.25
same,NF-kB SEAP reporter activity,"[2]; library stock concentration (final ~1000-fold dilution): 5 mM, cytotoxicity flag (confluency mask): not cytotoxic, agonist: MPLA (TLR4) […]",0.933
CN(C)c1ccc(O)c2c1CC1CC3C(N(C)C)C(=O)C(C(N)=O)=C(O)C3(O)C(=O)C1=C2O (stereo not drawn) (library stock concentration (final ~1000-fold dilution): 5 mM),NF-kB SEAP reporter activity,[1]; agonist: LPS (TLR4) 0.1 ug/mL,1.03
same,NF-kB SEAP reporter activity,[1]; [4],1.15
same,NF-kB SEAP reporter activity,[1]; [5],0.833
same,NF-kB SEAP reporter activity,[1]; [6],0.759
CN(C)CCC=C1c2ccccc2C(C)(C)c2ccccc21.Cl (library stock concentration (final ~1000-fold dilution): 10 mM),NF-kB SEAP reporter activity,[3]; agonist: LPS (TLR4) 0.1 ug/mL,1.45
same,NF-kB SEAP reporter activity,[3]; [4],0.727
same,NF-kB SEAP reporter activity,[3]; [5],0.53
same,NF-kB SEAP reporter activity,[3]; [6],0.8
CN(C)CCC=C1c2ccccc2C(C)(C)c2ccccc21.Cl,NF-kB SEAP reporter activity,[2]; [9],1.4
O=C(NO)c1cnc(NC2(c3ccccc3)CC2)nc1 (library stock concentration (final ~1000-fold dilution): 10 mM),NF-kB SEAP reporter activity,[3]; agonist: LPS (TLR4) 0.1 ug/mL,2.94
same,NF-kB SEAP reporter activity,[3]; [4],1.6
same,NF-kB SEAP reporter activity,[3]; [5],0.654
same,NF-kB SEAP reporter activity,[3]; [6],1.4
O=C(NO)c1cnc(NC2(c3ccccc3)CC2)nc1,NF-kB SEAP reporter activity,"[2]; library stock concentration (final ~1000-fold dilution): 10 mM, cytotoxicity flag (confluency mask): cytotoxic (confluency <70% of control), agonist: Imiquimod (TLR7) […]",1.46
same,NF-kB SEAP reporter activity,[2]; [9],2.22
CC(C)NCC(O)COc1ccc(COCCOC(C)C)cc1.O=C(O)/C=C/C(=O)O (stereo not drawn) (library stock concentration (final ~1000-fold dilution): 10 mM),NF-kB SEAP reporter activity,[1]; agonist: LPS (TLR4) 0.1 ug/mL,1.05
same,NF-kB SEAP reporter activity,[1]; [4],0.873
same,NF-kB SEAP reporter activity,[1]; [5],0.984
same,NF-kB SEAP reporter activity,[1]; [6],1.03
CC(C)NCC(O)COc1ccc(COCCOC(C)C)cc1.O=C(O)/C=C/C(=O)O (stereo not drawn),NF-kB SEAP reporter activity,[2]; [7],0.869
same,NF-kB SEAP reporter activity,[2]; [8],1.02
Cc1ccc(-c2c(-c3nn(C)c4ncnc(N5CCC(N6CCCCC6)C5)c34)cnn2C)cc1 (stereo not drawn),NF-kB SEAP reporter activity,[2]; [7],0.947
same,NF-kB SEAP reporter activity,[2]; [8],1.09
Cc1ccc(-c2c(-c3nn(C)c4ncnc(N5CCC(N6CCCCC6)C5)c34)cnn2C)cc1 (stereo not drawn) (library stock concentration (final ~1000-fold dilution): 10 mM),NF-kB SEAP reporter activity,[1]; agonist: LPS (TLR4) 0.1 ug/mL,1.57
same,NF-kB SEAP reporter activity,[1]; [4],0.856
same,NF-kB SEAP reporter activity,[1]; [5],1.21
same,NF-kB SEAP reporter activity,[1]; [6],1.16
Cc1nc(Nc2ncc(C(=O)Nc3c(C)cccc3Cl)s2)cc(N2CCN(CCO)CC2)n1.O,NF-kB SEAP reporter activity,[2]; [7],0.326
same,NF-kB SEAP reporter activity,[2]; [8],0.715
Cc1nc(Nc2ncc(C(=O)Nc3c(C)cccc3Cl)s2)cc(N2CCN(CCO)CC2)n1.O (library stock concentration (final ~1000-fold dilution): 10 mM),NF-kB SEAP reporter activity,[1]; agonist: LPS (TLR4) 0.1 ug/mL,1.33
same,NF-kB SEAP reporter activity,[1]; [4],0.661
same,NF-kB SEAP reporter activity,[1]; [5],0.283
same,NF-kB SEAP reporter activity,[1]; [6],0.215
CC1OC(OC2CCC3(C)C(CCC4(C)C3C=CC35OCC6(CCC(C)(C)CC63)C(O)CC45C)C2(C)CO)C(O)C(OC2OC(CO)C(O)C(O)C2O)C1O (stereo not drawn),NF-kB SEAP reporter activity,[2]; [9],0.319
CC1OC(OC2CCC3(C)C(CCC4(C)C3C=CC35OCC6(CCC(C)(C)CC63)C(O)CC45C)C2(C)CO)C(O)C(OC2OC(CO)C(O)C(O)C2O)C1O (stereo not drawn) (library stock concentration (final ~1000-fold dilution): 10 mM),NF-kB SEAP reporter activity,[3]; agonist: LPS (TLR4) 0.1 ug/mL,0.221
same,NF-kB SEAP reporter activity,[3]; [4],0.257
same,NF-kB SEAP reporter activity,[3]; [5],0.0991
same,NF-kB SEAP reporter activity,[3]; [6],0.143
Clc1ccc(N/N=C(\c2ccccc2)c2ccccn2)nc1,NF-kB SEAP reporter activity,[2]; [7],1.5
same,NF-kB SEAP reporter activity,[2]; [8],2.77
NC(=O)c1ccccn1 (library stock concentration (final ~1000-fold dilution): 10 mM),NF-kB SEAP reporter activity,[1]; agonist: LPS (TLR4) 0.1 ug/mL,1.07
same,NF-kB SEAP reporter activity,[1]; [4],0.942
same,NF-kB SEAP reporter activity,[1]; [5],1.06
same,NF-kB SEAP reporter activity,[1]; [6],0.836
Clc1ccc(N/N=C(\c2ccccc2)c2ccccn2)nc1 (library stock concentration (final ~1000-fold dilution): 10 mM),NF-kB SEAP reporter activity,[1]; agonist: LPS (TLR4) 0.1 ug/mL,4.59
same,NF-kB SEAP reporter activity,[1]; [4],1.18
same,NF-kB SEAP reporter activity,[1]; [5],0.556
same,NF-kB SEAP reporter activity,[1]; [6],1.76
NC(=O)c1ccccn1,NF-kB SEAP reporter activity,[2]; [8],1.08
C=C1CC23CCC4C(C)(C(=O)O)CCCC4(C)C2CCC1C3 (stereo not drawn) (library stock concentration (final ~1000-fold dilution): 10 mM),NF-kB SEAP reporter activity,[1]; agonist: LPS (TLR4) 0.1 ug/mL,0.821
same,NF-kB SEAP reporter activity,[1]; [4],0.749
same,NF-kB SEAP reporter activity,[1]; [5],0.65
same,NF-kB SEAP reporter activity,[1]; [6],0.646
C=C1CC23CCC4C(C)(C(=O)O)CCCC4(C)C2CCC1C3 (stereo not drawn),NF-kB SEAP reporter activity,[2]; [7],0.739
same,NF-kB SEAP reporter activity,[2]; [8],0.753
COc1ccc(CCCOC(Cn2ccnc2)c2ccc(OC)cc2)cc1.Cl (stereo not drawn) (library stock concentration (final ~1000-fold dilution): 10 mM),NF-kB SEAP reporter activity,[1]; agonist: LPS (TLR4) 0.1 ug/mL,0.82
same,NF-kB SEAP reporter activity,[1]; [4],0.588
same,NF-kB SEAP reporter activity,[1]; [5],0.572
same,NF-kB SEAP reporter activity,[1]; [6],0.84
COc1ccc(CCCOC(Cn2ccnc2)c2ccc(OC)cc2)cc1.Cl (stereo not drawn),NF-kB SEAP reporter activity,[2]; [7],0.901
same,NF-kB SEAP reporter activity,[2]; [8],1.28
Cl.Cn1cc(C(=O)Nc2ccc3c(c2)OCCO3)c2ccccc2c1=O (library stock concentration (final ~1000-fold dilution): 10 mM),NF-kB SEAP reporter activity,[1]; agonist: LPS (TLR4) 0.1 ug/mL,2.21
same,NF-kB SEAP reporter activity,[1]; [4],1.48
same,NF-kB SEAP reporter activity,[1]; [5],1.09
same,NF-kB SEAP reporter activity,[1]; [6],1.29
Cl.Cn1cc(C(=O)Nc2ccc3c(c2)OCCO3)c2ccccc2c1=O,NF-kB SEAP reporter activity,[2]; [7],1.2
same,NF-kB SEAP reporter activity,[2]; [8],1.41
